# PubChem BioAssay
# Several values for one entry are separate records, joined by “and”; a condition that tells them apart may be missing. Equal entries are not always repeated. The source holds several records for some structures; these can differ, active in one and inactive in another. Activity calls are given as the source filed them. Unless noted, no stated cut-off is given here; in the data, active means inhibition above about 80%; inactive means the rest.
# Experiments:
# [1] = compounds altering viability of human ES cells (AID 493140; call rule not given here;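 further: cells exposed to compounds for four days before counting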); settings: human embryonic stem cell survival screen; stronger effect = higher value
# [2] = P. berghei load reduction in hepatocytes – cell-based, HepG2, luciferase luminescence, HepG2 viability, primary screen (AID 624349; in the data active means parasite load remaining mostly below about 12%, no sharp cut-off; inactive means mostly above about 10%;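 further: 100% = mean of DMSO negative control wells on the same plate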); settings: P. berghei liver stage in HepG2, luciferase luminescence, concentration not given here; parasite load remaining: stronger effect = lower value; viability: measured here: HepG2 viability without parasites
# [3] = viability loss with induced miR-34 in A549 – imaging, A549 dox-inducible miR-34, nuclei and caspase counts, primary screen (AID 1347080;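 active means compounds whose cell count with miR-34 switched on is under 0.7 times the count with it off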); settings: A549 miR-34 inducible, Hoechst nuclei count, 48 h
# [4] = MELAS cybrid and Rieske KO viability enhancers – cell-based, MELAS cybrids, Rieske KO mouse fibroblasts, CellTiter-Glo, primary screen (AID 1508586;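 active means mean z-score across replicates of 1.96 or higher in either the MELAS or the Rieske mutant cell line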;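 further: z relative to plate mean and SD of compound and empty wells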); settings: low glucose
# [5] = growth inhibition, single agent or in combination, cell-based, chromothripsis tumors, cisplatin or BGB combos (AID 1671449); settings: LFS_MB_P medulloblastoma cells;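 further: cells exposed for 96 hours; 0% = vehicle DMSO and 100% = killing by high DMSO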
# [6] = growth inhibition, single agent and combos, cell-based, chromothripsis tumors, cisplatin or BGB combos (AID 1671450); settings: HDN33 neuroblastoma cells, stronger effect = higher value;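 further: cells exposed to compound for four days; 0% = vehicle DMSO and 100% = cell killing by high DMSO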
# [7] = growth inhibition, single agents and combos, ICB984, cell-based, cisplatin or BGB combos, synergistic combos for chromothripsis tumors (AID 1671451; call rule not given here;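 further: cells exposed for 96 hours before readout; 0% = vehicle DMSO and 100% = killing by high DMSO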); settings: ICB984 medulloblastoma cells, drug combinations, stronger effect = higher value
# [8] = growth inhibition, single agents and combos, LFS_MB_1R, cell-based, cisplatin or BGB combos, synergistic combos for chromothripsis tumors (AID 1671452); settings: LFS_MB_1R medulloblastoma cells, stronger effect = higher value;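 further: cells exposed for 96 hours before readout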
# [9] = growth inhibition, single agents and combos, HTB85, cell-based, BGB or cisplatin IC20 combos, synergistic combos for chromothripsis tumors (AID 1671453); settings: HTB85 osteosarcoma cells, drug combinations, stronger effect = higher value;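 further: cells exposed for 96 hours before readout; 0% = vehicle DMSO and 100% = high DMSO killing control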
# [10] = growth inhibition, single agents and combos, CRL2098, cell-based, BGB or cisplatin IC20 combos, synergistic combos for chromothripsis tumors (AID 1671454); settings: CRL2098 osteosarcoma cells, drug combinations, stronger effect = higher value;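 further: cells exposed for 96 h before readout; 0% = vehicle DMSO and 100% = killing by high DMSO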
# [11] = growth inhibition, single agents and combos, HD-MB03, cell-based, BGB or cisplatin IC20 combos, synergistic combos for chromothripsis tumors (AID 1671455; in the data active means inhibition above about 83%;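 further: 0% = vehicle DMSO and 100% = high DMSO as cytotoxic control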); settings: HD-MB03 medulloblastoma cells, stronger effect = higher value
# [12] = growth inhibition, single agents and combos, UWB1.289, cell-based, BGB or cisplatin combos, synergistic combos for chromothripsis tumors (AID 1671456); settings: UWB1.289 ovarian carcinoma cells, stronger effect = higher value;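 further: cells exposed to compound for four days; 0% = vehicle DMSO and 100% = killing by high DMSO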
# [13] = growth inhibition, single agents and combos, LFS_MB_2R, cell-based, cisplatin combos, synergistic combos for chromothripsis tumors (AID 1671457); settings: LFS_MB_2R medulloblastoma cells, stronger effect = higher value;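 further: cells exposed to compound for four days before readout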
# [14] = growth inhibition, MDA-MB-436, cell-based, BGB or cisplatin combos, synergistic combos for chromothripsis tumors (AID 1671458; call rule not given here;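 further: cells exposed for 96 hours; 0% = vehicle DMSO and 100% = killing by high DMSO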); settings: MDA-MB-436 breast carcinoma growth inhibition, drug combinations, stronger effect = higher value
# [15] = UWB1.289_BRCA1 ovarian cancer growth, cell-based, BGB or cisplatin combinations (AID 1671459); settings: UWB1.289 BRCA1 ovarian carcinoma, drug combinations, stronger effect = higher value
# [16] = drug combination toxicity in non-malignant astrocytes – cell-based, BGB or cisplatin IC20 combos, cytotoxicity control for chromothriptic childhood tumor combination screen (AID 1671460); settings: Human astrocytes, viability inhibition, drug combinations, at 0.5 µM, stronger effect = higher value;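 further: cells exposed to compounds for 96 hours before viability readout; 0% = vehicle and 100% = killing control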
# [17] = BT084 cell growth, single and combined drugs, ICGC_MB145, cisplatin and BGB IC40 combos (AID 1671461); settings: BT084 medulloblastoma cells, drug combinations, at 0.5 µM, stronger effect = higher value;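 further: cells exposed to drugs for 96 hours; 0% = vehicle DMSO and 100% = high DMSO full killing control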
# [18] = stronger effect = lower value, cell number ratio, induced over uninduced
# [19] = measured here: relative caspase fold change +Dox/-Dox
# [20] = measured here: total cells with miR-34 induction, stronger effect = lower value
# [21] = measured here: total cells without miR-34 induction
# [22] = MELAS cybrid survival, CellTiter-Glo 48 h, stronger effect = higher value
# [23] = Rieske KO mouse fibroblast survival, CellTiter-Glo 72 h
# [24] = measured here: combination with BGB IC40, at 0.05 µM
# [25] = measured here: combination with cisplatin, at 0.5 µM
# [26] = measured here: combination with cisplatin, at 5 µM
compound,measurement,setting,value
COc1ccc2c(c1)N(C[C@H](C)CN(C)C)c1ccccc1S2,survival,[1],1.83 (inactive)
same,parasite load remaining,[2],76.2% (inactive)
same,viability,[2],87.8%
same,fold change,[3]; [18],0.88 (inactive)
same,fold change,[3]; [19],1.53
same,cell count,[3]; [20],7810
same,cell count,[3]; [21],8880
same,z-score,[4]; [22],-1.21 (inactive)
same,z-score,[4]; [23],-0.494
COc1ccc(CC(N)C(=O)NC2C(CO)OC(n3cnc4c(N(C)C)ncnc43)C2O)cc1 (centres undefined),fold change,[3]; [18],1 (inactive)
same,fold change,[3]; [19],0.403
same,cell count,[3]; [20],798
same,cell count,[3]; [21],796
same,z-score,[4]; [22],-0.998 (inactive)
same,z-score,[4]; [23],-2.06
same,inhibition,"[5]; at 0.5 µM, stronger effect = higher value",-25.1% (inactive) and 6.28% (inactive)
same,inhibition,"[5]; measured here: combination with BGB IC20, at 0.005 µM",7.23% and -8.63%
same,inhibition,"[5]; measured here: combination with BGB IC40, at 0.005 µM",-30.8% and -22.1%
same,inhibition,[5]; [24],-25.1% and 4.36%
same,inhibition,"[5]; measured here: combination with cisplatin, at 0.5 µM, stronger effect = higher value",-20.6% and 32.4%
same,inhibition,"[5]; measured here: combination with cisplatin, at 5 µM, stronger effect = higher value",120% and 124%
same,inhibition,"[6]; BGB combo, at 5 µM",100% and 99.9%
same,inhibition,[6]; at 0.5 µM,75.5% (inactive) and 96.4% (active)
same,inhibition,"[6]; cisplatin combo, at 5 µM",99.9% and 100%
same,inhibition,"[6]; measured here: with BGB IC20 combination, at 0.5 µM",78.8% and 94.9%
same,inhibition,"[6]; measured here: with cisplatin IC20 combination, at 0.5 µM",74% and 96.7%
same,inhibition,"[6]; single agent, at 5 µM",99.9% and 100%
same,inhibition,"[7]; BGB IC20 combo, at 0.005 µM",14.3% and 49.6%
same,inhibition,"[7]; BGB IC40 combo, at 0.005 µM",37% and 55.6%
same,inhibition,"[7]; BGB IC40 combo, at 0.05 µM",100%
same,inhibition,[7]; at 0.5 µM,-26.8% (inactive) and -23.9% (inactive)
same,inhibition,"[7]; cisplatin combo, at 0.05 µM",101% and 100%
same,inhibition,"[7]; cisplatin combo, at 0.5 µM",-24.2% and -19.9%
same,inhibition,"[7]; cisplatin combo, at 5 µM",-8.56% and -29.6%
same,inhibition,"[7]; measured here: 5 uM single agent, at 5 µM",-9.41% and -1.15%
same,inhibition,[8]; at 0.5 µM,31.4% (inactive) and 64.5% (inactive)
same,inhibition,[8]; [24],0.687% and -51.1%
same,inhibition,[8]; [25],59.4% and 79.7%
same,inhibition,[8]; [26],102% and 99%
same,inhibition,[9]; at 0.5 µM,82.9% (active) and 95.9% (active)
same,inhibition,"[9]; measured here: with BGB IC20, at 0.5 µM",84.1% and 96.2%
same,inhibition,"[9]; measured here: with BGB IC20, at 5 µM",100%
same,inhibition,"[9]; measured here: with cisplatin IC20, at 0.5 µM",80.8% and 96.9%
same,inhibition,"[9]; measured here: with cisplatin IC20, at 5 µM",99.9% and 100%
same,inhibition,"[9]; single agent, at 5 µM",100%
same,inhibition,[10]; at 0.5 µM,56.1% (inactive) and 91.8% (active)
same,inhibition,"[10]; measured here: combination with BGB at IC20, at 0.5 µM",67.8% and 88.9%
same,inhibition,"[10]; measured here: combination with cisplatin at IC20, at 0.5 µM",54.9% and 94.1%
same,inhibition,[11]; at 0.5 µM,87.7% (active) and 99.6% (active)
same,inhibition,"[11]; measured here: combo with BGB at IC20, at 0.5 µM",88.7% and 99.3%
same,inhibition,"[11]; measured here: combo with cisplatin at IC20, at 0.5 µM",91.5% and 99.7%
same,inhibition,[12]; at 0.5 µM,50% (inactive) and 83.6% (active)
same,inhibition,"[12]; measured here: inhibition with BGB combination, at 0.05 µM",-13.6% and -16.5%
same,inhibition,"[12]; measured here: inhibition with cisplatin combination, at 0.05 µM",-12.2% and -18.5%
same,inhibition,[13]; at 0.5 µM,29.8% (inactive) and 56.9% (inactive)
same,inhibition,[13]; [25],55.5% and 77.6%
same,inhibition,[13]; [26],108% and 104%
same,inhibition,[14]; at 0.5 µM,57.5% (inactive) and 76.7% (inactive)
same,inhibition,"[14]; measured here: BGB combination, at 0.5 µM",54.4% and 71.5%
same,inhibition,"[14]; measured here: BGB combination, at 5 µM",97.5% and 96%
same,inhibition,"[14]; measured here: cisplatin combination, at 0.5 µM",53% and 76.1%
same,inhibition,"[14]; measured here: cisplatin combination, at 5 µM",98.3% and 97.8%
same,inhibition,"[15]; BGB combination, concentration series, at 5 µM",117% and 113%
same,inhibition,[15]; at 0.5 µM,59% (inactive) and 95.4% (active)
same,inhibition,"[15]; cisplatin combination, concentration series, at 5 µM",117% and 111%
same,inhibition,[16],40.4% (inactive) and 94.2% (active)
same,inhibition,[16]; measured here: combo with BGB IC20,44.5% and 93.9%
same,inhibition,[16]; measured here: combo with cisplatin IC20,14.8% and 91.4%
same,inhibition,[17],25.7% (inactive) and 46.2% (inactive)
